Assay results as given in PubChem BioAssay (Tox21).
Inconclusive results are not listed. Calls of active or inactive are those of the source. The call rests on the fitted dose curve.

Experiment: p53 small molecule agonists, cell-based qHTS assay with rat liver microsomes: qHTS cell viability counter screen (AID 1963580); further: nearly all actives have a fitted effect of over 45% in size
Conditions: p53RE-bla HCT-116 + rat microsomes, ATP viability, 16 h; series mostly up to 66 µM; activity change, negative = cytotoxicity: at the top concentration
Source text: National Center for Advancing Translational Sciences [NCATS]
Division of Preclinical Innovation [DPI]
U.S. Environmental Protection Agency [EPA]
National Institutes of Environmental Health Sciences [NIEHS]
National Toxicology Program [NTP]
U.S. Food and Drug Administration [FDA]
p53, a tumor suppressor protein, is activated following cellular insult, including DNA damage and other cellular stresses. The activation of p53 regulates cell fate by inducing DNA repair, cell cycle arrest, apoptosis, or cellular senescence. The activation of p53, therefore, is a good indicator of DNA damage and other cellular stresses. The CellSensor p53RE-bla HCT-116 cell line contains a stably integrated beta-lactamase reporter gene under control of the p53 response elements. The activation of the reporter gene under culture conditions can be detected by fluorescence intensity. This cell line was used to screen the Tox21 10K compound library in the condition of presence of rat liver microsomes and to identify agonists that activate the p53 signaling pathway after in vitro metabolic activation (Ooka et al., Archive of Toxicology 96:1975-1987, 2022). The cytotoxicity of the Tox21 compound library against the p53 RE-bla HCT-116 cell line was tested in parallel by measuring the intra cellular ATP content in the same wells.
Tox21 Assay Protocol Summary:
The p53RE-bla cells were dispensed at 4,000cells/3ul/well in 1536-well black-clear bottom plates. After the assay plates were incubated at 37 C, 5% CO2 incubator for 5 hours, 23 nL of compounds dissolved in DMSO, positive controls or DMSO only was transferred to the assay plate. Following compound addition, 3 uL of rat liver microsomes (Molecular Toxicology, Boone, NC) at final concentration of 0.5 mg/mL and 1uL of B-Nicotinamide adenine dinucleotide 2'-phosphate (NADPH) at final concentration of 0.5 mg/mL were transferred to the assay plate. The plates were incubated at 37 C for 16 hours. 1 uL of LiveBLAzer detection mixture was added to each well and the plates were incubated at room temperature in the dark for 2 h. Fluorescence intensity at 460 and 530 nm emission and 405 nm excitation were measured by an Envision plate reader. For cell viability readout that measures cytotoxicity, 4 ul/well of CellTiter-Glo reagent was added into the assay plates using a Flying Reagent Dispenser. After 30 min incubation at room temperature, the luminescence intensity in the plates was measured using a ViewLux plate reader.
On the % scale 0 is the no-effect control and ±100 the full control effect.

With `NCC1CCC(C(=O)Oc2ccc(CCC(=O)O)cc2)CC1` (stereo not given) as the compound, how does the “activity change, negative = cytotoxicity” value read?
The value was 2.2% [at 30.3 µM] (inactive).

Which “activity change, negative = cytotoxicity” value does the source give for `CCCCCCCC/C=C\CCCCCCCC(=O)OC` here?
Its value is 0.741% (inactive).

With `O=C(O)c1snc(Cl)c1Cl` as the compound, how does the “activity change, negative = cytotoxicity” value read?
Its value is 0.441% (inactive).

With `CCCCCCc1ccc(N)cc1` as the compound, how does the “activity change, negative = cytotoxicity” value read?
The value was -6.85% (inactive).

With `Nc1ccc(C(=O)N2CC3CC(CN(Cc4ccccc4)C3)C2)cc1` as the compound, how does the “activity change, negative = cytotoxicity” value read?
The value was 2.99% [at 30.3 µM] (inactive).

With `Nc1ncnc(Nc2ccccc2)n1` as the compound, how does the “activity change, negative = cytotoxicity” value read?
Its value is -7.49% [at 30.3 µM] (inactive).

For `CC[C@H]1OC(=O)[C@H](C)[C@@H](O[C@H]2C[C@@](C)(OC)[C@@H](O)[C@H](C)O2)[C@H](C)[C@@H](O[C@@H]2O[C@H](C)C[C@H](N(C)C)[C@H]2O)[C@](C)(O)C[C@@H](C)C(=O)[C@H](C)[C@@H](O)[C@]1(C)O`, which “activity change, negative = cytotoxicity” value is on record?
Its value is -1.21% [at 30.3 µM] (inactive).

With `CCN1CCN(c2cc(-c3ccc(F)cc3)c3c(n2)CCCCCC3)CC1` as the compound, how does the activity change, negative = cytotoxicity read?
Its activity change, negative = cytotoxicity is 0.85% [at 13.5 µM] (inactive).

Which “activity change, negative = cytotoxicity” value does the source give for `O=C(O)c1cccc(Oc2ccccc2)c1` here?
Its value is 0.891% (inactive).

For `N=c1ccn2c(n1)O[C@H]1[C@H](O)[C@@H](CO)O[C@H]12`, which “activity change, negative = cytotoxicity” value is on record?
The value was -0.588% (inactive).

For `Cc1cccc(C)c1NC(=O)c1ccc(N)cc1`, which “activity change, negative = cytotoxicity” value is on record?
Its value is -5.87% [at 30.3 µM] (inactive).

For `COc1cc(CNC(=O)CCCC/C=C/C(C)C)ccc1O`, which “activity change, negative = cytotoxicity” value is on record?
Its value is 2.8% (inactive).

With `CN1CCN(c2cc3c(cc2F)c(=O)c(C(=O)O)cn3-c2ccc(F)cc2)CC1` as the compound, how does the “activity change, negative = cytotoxicity” value read?
The value was 1.61% [at 30.3 µM] (inactive).

Which “activity change, negative = cytotoxicity” value does the source give for `O=C(O)C(Cc1cc(I)c(O)c(I)c1)c1ccccc1` (stereo not given) here?
The value was -0.0836% [at 30.3 µM] (inactive).

With `O=P(O)(O)Oc1ccccc1` as the compound, how does the “activity change, negative = cytotoxicity” value read?
The value was -0.108% (inactive).

With `CCOC(=O)c1ccccc1O` as the compound, how does the “activity change, negative = cytotoxicity” value read?
The value was -4.83% [at 30.3 µM] (inactive).

Which “activity change, negative = cytotoxicity” value does the source give for `C#CC(C)N(C)C(=O)Nc1ccc(Cl)cc1` (stereo not given) here?
The value was -10.2% (inactive).

Which “activity change, negative = cytotoxicity” value does the source give for `CCCCCCCCC(=O)Cl` here?
Its value is -17.3% (inactive).

For `CCC(=O)c1c(O)cc(O)cc1O`, which “activity change, negative = cytotoxicity” value is on record?
The value was 2.78% [at 30.3 µM] (inactive).

Which “activity change, negative = cytotoxicity” value does the source give for `COc1cc2c(cc1OC)CN(C(=O)[C@H](C)N[C@@H](CCc1ccccc1)C(=O)O)[C@H](C(=O)O)C2` here?
Its value is 10.1% [at 30.3 µM] (inactive).

Which “activity change, negative = cytotoxicity” value does the source give for `CCCSS/C(CCO)=C(\C)N(C=O)Cc1cnc(C)nc1N` here?
The value was -10% [at 30.3 µM] (inactive).

With `Nc1cnn([C@@H]2O[C@H](CO)[C@@H](O)[C@H]2O)c(=O)n1` as the compound, how does the “activity change, negative = cytotoxicity” value read?
Its value is -17.2% (inactive).

With `O=C(OCC1CO1)C1CCCCC1C(=O)OCC1CO1` (stereo not given) as the compound, how does the “activity change, negative = cytotoxicity” value read?
Its value is -0.907% (inactive).

With `CC1OC(=O)C(C)OC1=O` (stereo not given) as the compound, how does the “activity change, negative = cytotoxicity” value read?
The value was 0.513% (inactive).

With `Nc1nc(-c2ccccc2)c(Br)c(=O)[nH]1` as the compound, how does the “activity change, negative = cytotoxicity” value read?
The value was 3.8% [at 30.3 µM] (inactive).

Which “activity change, negative = cytotoxicity” value does the source give for `COc1cc2c3cc1Oc1cc(ccc1O)C[C@@H]1c4c(cc(OC)c(O)c4Oc4ccc(cc4)C[C@@H]3N(C)CC2)CC[N+]1(C)C` here?
Its value is -0.475% [at 30.3 µM] (inactive).

For `COC[C@H](c1ccc(C(F)(F)F)cc1)N1CCN(C2(C)CCN(C(=O)c3c(C)ncnc3C)CC2)C[C@H]1C`, which “activity change, negative = cytotoxicity” value is on record?
Its value is 2.14% [at 30.3 µM] (inactive).

For `CCOc1cc(OCC)c(C(=O)CCC(=O)O)cc1OCC`, which “activity change, negative = cytotoxicity” value is on record?
The value was 4.71% [at 30.3 µM] (inactive).

For `C[C@@H](O)[C@H](N)C(=O)O`, which activity change, negative = cytotoxicity is on record?
The activity change, negative = cytotoxicity was -1.12% [at 13.5 µM] (inactive).

Which “activity change, negative = cytotoxicity” value does the source give for `Cc1ncc([N+](=O)[O-])n1CC(C)O` (stereo not given) here?
Its value is -1.1% [at 30.3 µM] (inactive).

Which “activity change, negative = cytotoxicity” value does the source give for `CC(=O)[C@H]1CC[C@H]2[C@@H]3C=CC4=CC(=O)CC[C@@]4(C)[C@@H]3CC[C@]12C` here?
The value was 0.562% [at 30.3 µM] (inactive).

With `Cc1cc(-c2ccccc2)nnc1NCCN1CCOCC1` as the compound, how does the “activity change, negative = cytotoxicity” value read?
The value was 0.774% [at 30.3 µM] (inactive).

With `COCCOCC(OC)OC` as the compound, how does the “activity change, negative = cytotoxicity” value read?
Its value is 0.102% [at 30.3 µM] (inactive).

For `Clc1cc(Cl)cc(Cl)c1`, which “activity change, negative = cytotoxicity” value is on record?
Its value is 1.54% (inactive).

With `CCCCOc1ccc(OCCCN2CCOCC2)cc1` as the compound, how does the “activity change, negative = cytotoxicity” value read?
The value was 1.52% [at 30.3 µM] (inactive).

Which “activity change, negative = cytotoxicity” value does the source give for `CC1(N)CCC(C(C)(C)N)CC1` (stereo not given) here?
The value was 0.262% (inactive).

With `O=C(O)c1cccc(C(=O)O)n1` as the compound, how does the “activity change, negative = cytotoxicity” value read?
The value was -0.254% (inactive).

For `O=S1OCCO1`, which “activity change, negative = cytotoxicity” value is on record?
Its value is -2.4% (inactive).

For `CC(=O)N(CC(O)CN(C(C)=O)c1c(I)c(C(=O)NCC(O)CO)c(I)c(C(=O)NCC(O)CO)c1I)c1c(I)c(C(=O)NCC(O)CO)c(I)c(C(=O)NCC(O)CO)c1I` (stereo not given), which “activity change, negative = cytotoxicity” value is on record?
The value was -11% [at 30.3 µM] (inactive).

Which “activity change, negative = cytotoxicity” value does the source give for `CC(=O)OC1CCCCC1C(C)(C)C` (stereo not given) here?
Its value is -9.49% (inactive).
